Source: PubChem (National Center for Advancing Translational Sciences (NCATS))
This is a sample that favours compounds with a hit; in the whole collection about 2.5% have one here.
Pol kappa inh – qHTS for Inhibitors of Polymerase Kappa. DNA polymerase kappa (Homo sapiens), Q9UBT6. purified Pol kappa, fluorescent DNA synthesis assay, 10 min. Potency, µM (top dose mostly 107 µM), without a hit: at the highest dose activity, negative = inhibition, usual class: inhibitors. actives 0.53% (n = 400,000). AID 588579, 2011; further: on the % scale 0 is the no-effect control and ±100 the full control effect
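Readout: fluorescence, taken kinetically at 0 and 10 min. Conditions: 10 nM Pol kappa, 15 min RT compound preincubation, 50 nM substrate final. Controls: enzyme-free buffer wells.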
WRN inhibitor – qHTS for Inhibitors of WRN Helicase; Bifunctional 3'-5' exonuclease/ATP-dependent helicase WRN (Homo sapiens), Q14191; WRN helicase unwinding, fluorescent forked duplex, kinetic; Potency, µM (titrated, usually from 114 µM), without a hit: at the highest dose activity change, negative = inhibition, usual class: inhibitors; actives 0.46% (n = 360,000); AID 651768, 2012; further: on the % scale 0 is the no-effect control and ±100 the full control effect; nearly all actives have a fitted effect of over 55% in size
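Screening of the MLSMR collection measured strand separation of a quenched forked DNA duplex (100 nM) by 20 nM WRN with 2 mM ATP, all final. Compounds were preincubated with enzyme 15 min at room temperature.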
L3MBTL1 block – qHTS Assay for the Inhibitors of L3MBTL1; actives 0.66% (n = 230,000); AID 485360, 2010; Potency, µM (doses to about 57.1 µM), for the others: at the top dose activity, negative = inhibition, usual class: inhibitors; Lethal(3)malignant brain tumor-like protein 1 (Homo sapiens), Q9Y468; AlphaScreen L3MBTL1–H3K9me1 peptide binding; further: on the % scale 0 is the no-effect control and ±100 the full control effect; nearly all actives have a fitted effect of over 60% in size
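AlphaScreen assay: L3MBTL1 (50 nM final) was preincubated 30 min at room temperature with biotinylated H3(1-15)K9me1 peptide (75 nM final), then 30 min with library compounds; streptavidin donor and nickel chelate acceptor beads (10 ug/mL final) added, 30 min dark.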
POLB inh – qHTS Assay for Inhibitors of DNA Polymerase Beta; Pol beta primer extension/strand displacement, fluorescence kinetic; actives 1.3% (n = 340,000); Potency, µM (top dose mostly 114 µM), for inactives: at the top dose activity change, negative = inhibition, usual class: inhibitors; further: on the % scale 0 is the no-effect control and ±100 the full control effect
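Enzyme-only controls used 10 nM Pol beta; buffer lacking enzyme served as negative control. Compound preincubated 15 min, then 50 nM substrate added; 0 and 10 min reads at room temperature.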
POLH inh – qHTS for Inhibitors of Polymerase Eta; recombinant Pol eta, fluorescent DNA replication assay; Potency, µM (series often up to 114 µM), without a hit: at the highest dose activity change, negative = inhibition, most hits filed as inhibitors; actives 1.2% (n = 390,000); AID 588591, 2011; further: on the % scale 0 is the no-effect control and ±100 the full control effect
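Fluorescent replication assay: 50 nM final substrate added after a 15 min room-temperature compound preincubation with 10 nM enzyme. Signal taken at 0 min and again at 10 min.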
Pol iota inh – qHTS for Inhibitors of Polymerase Iota; actives 1% (n = 390,000); Pol iota fluorescent replication assay, 10 min; Potency, µM (highest dose often 115 µM), without a hit: at the top dose activity, negative = inhibition, most hits filed as inhibitors; DNA polymerase iota (Homo sapiens), Q9UNA4
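Fluorescent replication assay read twice, at 0 min and 10 min after adding 50 nM (final) substrate. Enzyme (10 nM) and compounds were first incubated 15 min at room temperature; enzyme-free buffer wells were negative controls.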
The depositor's hits bear a star; ? = inconclusive; . = no result shown; ! = not confirmed by another sample; [ ] = remark or other dose. The call rests on the fitted dose curve; in most records, active means well fitted curve in the direction sought with a large enough effect; inconclusive means small, poorly fitted or top-dose-only effect, or another doubt; inactive means no such curve, though single readings can be large; an effect the other way counts as inactive or inconclusive. Potency means the concentration at half of the fitted maximal effect.

SMILES	Pol kappa inh	WRN inhibitor	L3MBTL1 block	POLB inh	POLH inh	Pol iota inh
S=c1[nH]nc(-c2ccccn2)n1/N=C/c1ccc(-c2ccccc2Br)o1	4.9%	-9.8%	.	50.1µM*	-6.4%	79.4µM*
Cc1noc(C)c1COC(=O)C1(c2cccc(F)c2)CCCC1	-7.6%	-0.7%	23.7%	1.6%	-8.1%	-0.7%
NC(=O)c1ccc(Oc2ccc3ccc(=O)oc3c2)c([N+](=O)[O-])c1	?	-14.8%[11.6 µM]	?	?	28.2µM*	?
O=C(Nc1cccc([N+](=O)[O-])c1)c1ccc2nc(N3C(=O)CCC3=O)sc2c1	-21.9%	44.7µM*	-2.0%	21.5%	-11.3%	12.2%
O=C(Cc1cc(=O)[nH][nH]1)N/N=C/C(Cl)=C/c1ccccc1	-29.8%	-2.1%[11.6 µM]	-15.8%	50.1µM*	?	3.16µM*!
CC1=NN(Cc2ccccc2)C(=O)C1	-17.4%	0.4%[57.1 µM]	-4.6%	43.0%	-11.8%	3.16µM*
Nc1cc(-c2nn[nH]n2)ccc1F	?	-17.0%[57.1 µM]	-1.6%	-27.0%	11.2µM*	?
COc1ccc(O)c(/C=N/NC(=O)c2ccc(N3CCCC3=O)cc2)c1	-45.0%	-15.9%	.	10µM*	-10.9%	?
O=C(O)c1cccc(NC(=S)NC(=O)c2ccc(-c3ccc(Cl)cc3)o2)c1	-30.8%	?	.	?	?	?
O=C(Cn1cnc2c(oc3ccccc32)c1=O)Nc1ccc(F)cc1F	-18.3%	.	.	7.2%	-5.4%	-2.2%
CC(/C=C1\SC(=S)N(CCCC(=O)Nc2ccc(C(=O)O)c(O)c2)C1=O)=C\c1ccccc1	?	-32.6%	39.8µM*	?	?	?
CSc1nsc2nc(=O)c(/C=C3\C=Nc4ccccc43)c(N)n12	-0.1%	-17.7%	1.9%	-1.9%	?	-20.2%
Fc1ccc(COc2cccc3cccnc23)cc1	3.8%	3.5%	-5.0%	15.5%	-6.9%	81.5%
COc1ccc(C2=Nc3ccccc3NC(=O)C2N(CCc2ccccc2)C(=O)c2cccs2)cc1 (stereo not drawn)	.	-4.6%	.	.	.	.
COc1ccc(-c2nc3c(c(SCC(=O)Nc4cccc(O)c4)n2)Cc2c(CO)cnc(C)c2O3)cc1	79.4µM*!	-2.8%[11.6 µM]	.	1.58µM*!	20µM*	6.31µM*
COc1ccc(NC(=O)c2ccc(NC(=O)CSc3nccc(=O)[nH]3)cc2)cc1	-10.1%	?	.	12.8%	25.1µM*	1.6%
CCc1ccc(NS(=O)(=O)c2ccc3[nH]cc(C(=O)N4CCCCCC4)c(=O)c3c2)cc1	-31.0%	.	.	?	-2.7%	?
COc1ccc(C(=O)c2ccccc2)c(O)c1	?	-16.3%	16.4%	2.5%	-8.7%	-0.4%
CC(=O)Nc1nnc(SCc2ccc(F)cc2)s1	-4.6%	-2.0%	3.0%	22.1%	-3.7%	15.4%
C/C=C/C=C/[C@H]1Cc2cc(O)cc(O)c2O1	.	.	.	50.1µM*	.	.
Cn1cccc1C(=O)N1CCC2(CC1)CCN(c1ccc(-c3ccccc3)cc1)CC2	4.9%[60.1 µM]	.	.	.	.	.
Cc1ccc(NC(=S)/C(C#N)=C2/Nc3ccccc3S2)cc1	.	-30.3%	.	.	39.8µM*	.
CC(/C=C1\SC(=S)N(CCC(=O)Nc2ccc(O)cc2)C1=O)=C\c1ccccc1	4.6%	-10.4%	.	-2.5%	-6.9%	16.8%
COc1cccc(NS(=O)(=O)c2ccc3[nH]cc(C(=O)N4CCCCCC4)c(=O)c3c2)c1	-18.0%	.	.	?	?	?
Cc1ccc(-c2cc(C(=O)N3CCN(c4ccccc4)CC3)c3ccccc3n2)cc1C	-6.2%[60.1 µM]	.	.	1.6%	-8.9%	19.3%
O=C(NCCO)/C(=C/c1ccco1)NC(=O)c1ccco1	-8.7%	?	.	.	5.9%	237.9%
COc1ccc(N2CCc3c(C)nc4c(OC)cc(OC)cc4c32)cc1	-2.4%	13.6%[11.6 µM]	-2.9%	39.8µM*	-2.6%	24.6%
N#Cc1c(-c2ccccc2)nc(SCC(=O)Nc2ccccc2)[nH]c1=O	-3.7%	-15.0%	4.8%	-20.7%	2.1%	7.0%
